Assay [1] can be described thus: binders of probe aFSTL3 on microarray, primary screen, stem cell growth factor project, biochemical, small-molecule microarray, fluorescence 635/667 (AID 1064).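 Further: measures binding of the biotinylated anti-FSTL3 antibody to printed compounds.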 Conditions: higher = more signal.
Assay [2] in a line: binders from COS7 lysate, DM2A8 probe, primary screen, torsin A project, cell lysate, small-molecule microarray, fluorescence 635/667 (AID 1065). Conditions: higher = more signal, COS7 lysate expressing mutant human TOR1A.
Assay [3] can be described thus: binders of probe aFGF2 on microarray, primary screen, stem cell growth factor project, biochemical, small-molecule microarray, fluorescence 635/667 (AID 1067).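 Further: measures binding of biotinylated aFGF2 protein to printed compounds on slides; z-score merges feature fluorescence and signal-to-noise across triplicate slides.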 Particulars: higher = more signal.
The nature of assay [4]: binders of probe aFGF10 on microarray, primary screen, stem cell growth factor project, biochemical, small-molecule microarray, fluorescence 635/667 (AID 1071).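 Further: score merges 667 nm spot intensity and signal to noise from triplicate slides.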 Particulars: higher = more signal.
Assay [5] concerns the target Neurogenic locus notch homolog protein 2 (Homo sapiens) (UniProt Q04721). Put plainly: Notch2 binders on small-molecule microarrays, primary screen, biochemical, small-molecule microarray, 635 nm fluorescence, stem cell growth factors (AID 1073). Conditions: Notch2 binding, higher = more signal.
The target in assay [6] is Pro-neuregulin-1, membrane-bound isoform (Homo sapiens) (UniProt Q02297). Put plainly: NRG1 binders on small-molecule microarrays, primary screen, psychiatric disease protein project, biochemical, small-molecule microarray, fluorescence 635/667 (AID 1075).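 Further: score combines 667 nm spot fluorescence with signal to noise.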 Conditions: NRG1 binding, 635 nm fluorescence, higher = more signal.
Pro-neuregulin-1, membrane-bound isoform (Homo sapiens), sequence (Q02297 whole entry, looked up, the tested form may be a part, canonical isoform): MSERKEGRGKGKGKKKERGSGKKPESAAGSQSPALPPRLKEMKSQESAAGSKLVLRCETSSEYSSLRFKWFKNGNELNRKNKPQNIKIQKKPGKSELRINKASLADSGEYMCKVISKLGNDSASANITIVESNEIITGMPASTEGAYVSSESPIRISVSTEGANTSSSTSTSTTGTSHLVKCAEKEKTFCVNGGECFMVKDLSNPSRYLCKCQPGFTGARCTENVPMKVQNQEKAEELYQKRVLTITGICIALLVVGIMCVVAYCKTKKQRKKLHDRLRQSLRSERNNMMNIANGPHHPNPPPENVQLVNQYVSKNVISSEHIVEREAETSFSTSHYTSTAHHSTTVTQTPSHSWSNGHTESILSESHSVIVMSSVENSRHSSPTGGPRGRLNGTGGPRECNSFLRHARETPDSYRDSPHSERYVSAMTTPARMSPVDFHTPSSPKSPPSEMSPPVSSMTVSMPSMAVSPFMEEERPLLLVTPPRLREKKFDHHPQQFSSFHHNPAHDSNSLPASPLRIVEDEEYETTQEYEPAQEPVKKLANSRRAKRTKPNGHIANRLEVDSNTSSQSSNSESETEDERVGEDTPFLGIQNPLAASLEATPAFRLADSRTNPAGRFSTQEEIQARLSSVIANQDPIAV
Assay [7] deals with Neuregulin-1 EGF-like domain. As to the kind of experiment: binders of neuregulin-1 EGF-like domain, primary screen, biochemical, small-molecule microarray, 635 nm fluorescence (AID 1081).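 Further: binding of the protein to compounds printed on small-molecule microarray slides.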 Conditions: small-molecule microarray binding, higher = more signal.
A short description of assay [8]: FRG1 promoter luciferase signal modulators, primary screen, FRG1 inhibition for FSHD, cell-based, C2C12 myotubes, firefly/Renilla luciferase, luminescence (AID 1084). Conditions: higher = more signal, called active from +8 up or from −8 down.
Assay [9] in a line: binders of probe aFST on microarray, primary screen, stem cell growth factor project, biochemical, small-molecule microarray, fluorescence 635/667 (AID 1086).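 Further: score merges 667 nm fluorescence with signal-to-noise of each printed compound spot.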 Particulars: higher = more signal.
A short description of assay [10]: binders of probe aHhip on microarray, primary screen, stem cell growth factor project, biochemical, small-molecule microarray, fluorescence 635/667 (AID 1087).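 Further: score merges spot fluorescence at 667nm with spot signal to noise ratio.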 Particulars: higher = more signal.
Assay [11] relates to PRMT1 (protein arginine N-methyltransferase 1). As to the kind of experiment: PRMT1 binders on small-molecule microarrays, primary screen, biochemical, small-molecule microarray, 635 nm fluorescence (AID 1088).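 Further: binding of Prmt1 protein to compounds spotted on small-molecule microarray slides.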 Particulars: small-molecule microarray binding, higher = more signal.
A short description of assay [12]: yeast growth modulation, basal conditions, primary screen, YJM789 clinical isolate, OD600, 24 h (AID 1089).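 Further: growth of clinical yeast isolate S. cerevisiae YJM 789 seeded 1000 cells per well; test concentration not given here.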 Conditions: S. cerevisiae YJM789 growth, higher = more signal, called active from +8 up or from −8 down.
Assay [13] in a line: fission yeast growth modulation, primary screen, strain 972, OD600, 24 h, no modulator (AID 1090).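 Further: basal condition with compound alone and no growth modifier present; test concentration not given here.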 Conditions: S. pombe 972 growth, higher = more signal, called active from +8 up or from −8 down.
Assay [14] is described as follows: S. cerevisiae growth modulation with rapamycin, primary screen, strain BY4716, OD600, 96 h (AID 1091). Further: test concentration not given here. Particulars: higher = more signal, called active from +8 up or from −8 down.
In assay [15] the target is Torsin-1A-interacting protein 2 (Homo sapiens) (UniProt Q8NFQ8). Put plainly: LULL1 binders on small-molecule microarray, primary screen, cell lysate, human LULL1 lysate, 635/667 nm fluorescence (AID 1092).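 Further: probe is lysate of COS7 cells overexpressing human LULL1; score merges per-feature 667 nm fluorescence with signal-to-noise.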 Conditions: hLULL1 lysate binding, 635 nm fluorescence, higher = more signal.
Torsin-1A-interacting protein 2 (Homo sapiens), sequence (Q8NFQ8 whole entry, looked up): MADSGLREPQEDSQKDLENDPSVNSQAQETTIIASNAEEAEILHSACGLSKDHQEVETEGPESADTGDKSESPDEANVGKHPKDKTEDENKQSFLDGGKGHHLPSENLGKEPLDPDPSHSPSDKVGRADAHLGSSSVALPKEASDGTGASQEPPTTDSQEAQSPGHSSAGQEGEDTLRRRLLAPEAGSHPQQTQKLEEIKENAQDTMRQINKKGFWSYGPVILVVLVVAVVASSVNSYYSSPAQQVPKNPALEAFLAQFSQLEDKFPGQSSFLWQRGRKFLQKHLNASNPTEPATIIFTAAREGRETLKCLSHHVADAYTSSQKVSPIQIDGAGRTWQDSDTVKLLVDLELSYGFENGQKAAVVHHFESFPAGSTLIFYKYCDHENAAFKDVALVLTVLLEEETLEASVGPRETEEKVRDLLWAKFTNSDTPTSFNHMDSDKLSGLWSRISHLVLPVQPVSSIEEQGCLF
Assay [16] in a line: E. coli growth modulation, two-sided OD650, primary screen, E. coli filamentation project, strain DRC41, 24 h (AID 1093).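 Further: MC1000 strain lacking acrAB efflux and sulA so SOS filamentation is blocked; test concentration not given here.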 Particulars: OD650, 24 h, higher = more signal, called active from +8 up or from −8 down.
Assay [17] can be described thus: small-molecule microarray binders of probe aLefty2, primary screen, biochemical, biotinylated probe, 635/667 nm fluorescence (AID 1094).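 Further: score merges spot fluorescence near 667 nm with spot signal-to-noise ratio.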 Particulars: higher = more signal.
Assay [18] has as its system Noggin (protein binding on small-molecule microarray). As to the kind of experiment: Noggin binders on small-molecule microarray, primary screen, biochemical, 635/667 nm fluorescence (AID 1095).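 Further: score merges 667 nm feature fluorescence with signal to noise over triplicate slides.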 Conditions: 635 nm fluorescence, higher = more signal.
In assay [19] the target is Neurogenic locus notch homolog protein 3 (Homo sapiens) (UniProt Q9UM47). Put plainly: NOTCH3 binders on small-molecule microarray, primary screen, biochemical, 635/667 nm fluorescence (AID 1096). Conditions: NOTCH3 binding, 635 nm fluorescence, higher = more signal.
Assay [20] is described as follows: small-molecule microarray binders of probe aEGFR, primary screen, biochemical, biotinylated probe, 635/667 nm fluorescence (AID 1097).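 Further: probe is a biotinylated anti-EGFR antibody binding compounds printed on slides; score combines fluorescence near 667 nm and signal to noise of each spot.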 Particulars: higher = more signal.

Activity calls are given as the source filed them.

Neurogenic locus notch homolog protein 2 (Homo sapiens), sequence (Q04721 whole entry, looked up, canonical isoform): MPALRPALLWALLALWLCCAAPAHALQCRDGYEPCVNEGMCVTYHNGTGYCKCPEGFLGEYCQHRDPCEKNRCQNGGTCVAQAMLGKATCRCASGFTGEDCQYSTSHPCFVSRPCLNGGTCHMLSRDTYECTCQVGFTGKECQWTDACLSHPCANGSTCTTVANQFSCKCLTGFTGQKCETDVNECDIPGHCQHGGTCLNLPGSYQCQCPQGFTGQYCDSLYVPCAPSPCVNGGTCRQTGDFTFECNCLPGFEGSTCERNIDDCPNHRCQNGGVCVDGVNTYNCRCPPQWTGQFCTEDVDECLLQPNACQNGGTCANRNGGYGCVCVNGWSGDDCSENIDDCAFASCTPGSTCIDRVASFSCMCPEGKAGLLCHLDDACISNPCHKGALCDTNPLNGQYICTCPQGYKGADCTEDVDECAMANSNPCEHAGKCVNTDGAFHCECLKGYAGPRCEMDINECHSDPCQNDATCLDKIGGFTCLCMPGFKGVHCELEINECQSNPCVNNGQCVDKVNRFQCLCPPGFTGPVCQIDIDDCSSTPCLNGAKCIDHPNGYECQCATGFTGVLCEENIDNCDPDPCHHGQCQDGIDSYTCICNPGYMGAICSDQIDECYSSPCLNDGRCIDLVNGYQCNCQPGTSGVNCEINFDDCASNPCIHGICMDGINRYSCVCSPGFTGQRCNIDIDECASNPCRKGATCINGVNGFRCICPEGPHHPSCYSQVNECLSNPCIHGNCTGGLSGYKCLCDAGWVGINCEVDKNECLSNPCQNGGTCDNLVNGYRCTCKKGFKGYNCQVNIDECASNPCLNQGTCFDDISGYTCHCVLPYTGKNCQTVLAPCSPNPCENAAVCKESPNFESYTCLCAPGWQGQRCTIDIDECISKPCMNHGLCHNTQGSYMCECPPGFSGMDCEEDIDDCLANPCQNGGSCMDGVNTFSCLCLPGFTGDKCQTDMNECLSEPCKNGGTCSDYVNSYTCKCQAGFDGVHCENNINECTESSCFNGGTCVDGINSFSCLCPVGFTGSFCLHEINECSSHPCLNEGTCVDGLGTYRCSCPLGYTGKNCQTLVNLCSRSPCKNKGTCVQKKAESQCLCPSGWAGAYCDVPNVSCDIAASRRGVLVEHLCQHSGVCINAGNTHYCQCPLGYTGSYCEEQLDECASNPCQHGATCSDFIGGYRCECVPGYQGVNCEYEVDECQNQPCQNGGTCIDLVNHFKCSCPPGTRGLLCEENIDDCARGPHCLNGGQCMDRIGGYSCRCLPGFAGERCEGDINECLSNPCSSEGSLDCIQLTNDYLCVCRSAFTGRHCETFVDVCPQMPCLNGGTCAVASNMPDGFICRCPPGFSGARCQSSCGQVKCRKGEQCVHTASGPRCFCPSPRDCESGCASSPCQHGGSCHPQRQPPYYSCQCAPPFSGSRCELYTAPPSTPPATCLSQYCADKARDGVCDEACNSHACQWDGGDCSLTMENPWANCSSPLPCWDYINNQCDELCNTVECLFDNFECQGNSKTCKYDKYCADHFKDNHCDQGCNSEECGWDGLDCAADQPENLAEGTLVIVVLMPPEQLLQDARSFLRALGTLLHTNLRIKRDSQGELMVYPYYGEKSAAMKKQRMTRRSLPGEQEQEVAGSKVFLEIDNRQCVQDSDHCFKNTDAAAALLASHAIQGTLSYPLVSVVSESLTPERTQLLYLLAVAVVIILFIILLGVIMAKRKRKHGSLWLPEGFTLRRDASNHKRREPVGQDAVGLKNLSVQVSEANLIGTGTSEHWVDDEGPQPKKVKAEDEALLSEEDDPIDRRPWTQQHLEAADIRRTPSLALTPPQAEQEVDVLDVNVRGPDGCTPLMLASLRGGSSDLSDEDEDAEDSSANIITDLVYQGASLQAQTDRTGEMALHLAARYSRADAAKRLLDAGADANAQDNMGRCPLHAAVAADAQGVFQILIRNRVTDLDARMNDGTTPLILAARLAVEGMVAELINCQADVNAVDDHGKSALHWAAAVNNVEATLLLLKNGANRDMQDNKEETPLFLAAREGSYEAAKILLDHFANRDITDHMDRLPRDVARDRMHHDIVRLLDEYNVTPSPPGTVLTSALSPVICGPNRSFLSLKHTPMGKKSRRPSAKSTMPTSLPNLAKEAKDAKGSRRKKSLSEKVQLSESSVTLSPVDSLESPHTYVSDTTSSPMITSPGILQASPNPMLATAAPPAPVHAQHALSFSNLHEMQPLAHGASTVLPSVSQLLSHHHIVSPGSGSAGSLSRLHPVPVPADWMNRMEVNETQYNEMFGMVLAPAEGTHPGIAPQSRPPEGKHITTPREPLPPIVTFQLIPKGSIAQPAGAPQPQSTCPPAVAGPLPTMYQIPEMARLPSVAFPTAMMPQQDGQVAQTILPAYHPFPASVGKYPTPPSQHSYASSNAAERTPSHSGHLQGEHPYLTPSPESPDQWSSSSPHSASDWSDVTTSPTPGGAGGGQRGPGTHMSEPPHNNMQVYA

On to `CO[C@H]1O[C@H](CO)[C@@H](OC(=O)Nc2cccc(F)c2)[C@H](OC(=O)Nc2ccc3c(c2)OCO3)[C@H]1OC(=O)Nc1ccc2c(c1)OCO2`, for which the composite z-score was -0.382 in [1]; 0.755 in [2]; 0.0094 in assay [3]; 0.358 in [4]; 0.893 in assay [5]; 0.958 in [6]. In addition, the composite z-score in assay [7] was 1.17; in assay [9], -0.253; in assay [10] it was -0.201; in assay [11], 1.55; in assay [15], 3.25; in assay [17], -0.0025. For the same molecule, the composite z-score in assay [18] is 1.07; in assay [19], 0.649; in [20], -0.142. The z-score in assay [8] was 6.24 (inactive); in assay [12] it was 1.38 (inactive); in [13] it was 1.29 (inactive); in assay [14] it was 1.6 (inactive); in [16] it was 1.76 (inactive).

For the molecule `C=C(CCCC)/C(=C/C[C@@H](OC(=O)c1ccncc1)c1ccccc1OCCO)c1cc(C(=O)OC)ccc1OC`, the composite z-score in [1] was -0.256; in assay [2], 0.815; in assay [3], -0.0628; in assay [4], 0.173; in [5] it was 0.791; in [6], 1.17. The composite z-score in assay [7] was 1.2; in assay [9], -0.242; in [10], -0.0296; in assay [11] it was 1.49; in [15], 2.75; in assay [17], -0.0154. Also, the composite z-score in assay [18] was found to be 0.987; in assay [19], 0.754; in assay [20], 0.0895. In addition, the z-score in assay [8] was 0.488 (inactive); in assay [12], 0.176 (inactive); in assay [13], -0.587 (inactive); in assay [14] it was 0.259 (inactive); in assay [16] it was 0.478 (inactive).

`CCCCC=C[C@@H](NC(=O)CCc1ccccc1)c1ccccc1`: the composite z-score in assay [1] is 0.0413; in assay [2], 1.04; in assay [3], 0.0601; in assay [4] it was 0.404; in [5], 1.11; in [6], 1.23. In addition, the composite z-score in [7] was 1.24; in assay [9], 0.843; in assay [10], 0.316; in assay [11] it was 0.887; in assay [15] it was 1.43; in [17], 0.138. Moreover, the composite z-score in assay [18] was determined as 0.0567; in [19], 1.12; in assay [20] it was 0.0184. For the same molecule, the z-score in assay [8] was -1.42 (inactive); in [12], 0.174 (inactive); in [13], -1.52 (inactive); in [14], 2.19 (inactive); in assay [16], -1.52 (inactive).

For `COCCCNC(=O)[C@]1(Cc2ccccc2)N=C(c2ccc(OCCCO)cc2)O[C@@H]1c1ccccc1N=[N+]=[N-]`, the composite z-score in assay [1] worked out at 0.29; in assay [2] it was 1.54; in assay [3], 0.12; in assay [4] it was 0.632; in assay [5] it was 1.02; in assay [6] it was 0.725. The composite z-score in assay [7] was 1.2; in assay [9], 1.47; in [10], -0.0994; in [11] it was 1.56; in assay [15] it was 3.16; in assay [17] it was -0.02. Besides, the composite z-score is 1.67 in [18], 1.15 in [19] and -0.0238 in assay [20]. Besides, the z-score in assay [8] was -0.309 (inactive); in [12], -0.499 (inactive); in [13], -0.357 (inactive); in assay [14], 1.37 (inactive); in assay [16] it was 0.49 (inactive).

As for `COCCOC(=O)N1C(=O)[C@@]2(c3cc(C#CCNC(N)=O)ccc31)[C@H](C(=O)N1CCCCCCC1)[C@H]1C(=O)O[C@H](c3ccccc3)[C@H](c3ccccc3)N1[C@@H]2c1ccc(OCCO)cc1`, the composite z-score in assay [1] is 1.03; in assay [2] it was 0.303; in [3], -0.0024; in [4] it was 0.578; in [5], 0.754; in [6], 0.446. The composite z-score in assay [7] came to 0.0222; in [9] it was 0.7; in assay [10], 0.443; in assay [11], 0.543; in assay [15], 0.808; in [17], 0.239. The composite z-score amounted to 0.616 in assay [18], 1.07 in assay [19] and 0.0126 in assay [20]. Further, the z-score in assay [8] was -0.557 (inactive); in assay [12], 0.872 (inactive); in assay [13], 0.642 (inactive); in assay [14] it was 3.24 (inactive); in assay [16], -0.299 (inactive).

The values above are taken from PubChem BioAssay.
